# Active and inactive are the calls of the source.
# What was measured:
# Albumin (Bos taurus) = Albumin (Bos taurus) (UniProt P02769); test: bovine serum albumin binders on microarray, profiling panel, artefact control for SMM control protein annotation, biochemical, small-molecule microarray, Alexa647 label, 635/667 nm fluorescence (AID 1118); settings: BSA-A647 binding, fluorescence 635 nm, higher = more signal;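 further: score merges 667 nm emission intensity and signal-to-noise per printed compound spot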
# Sequence of Albumin (Bos taurus) (P02769 whole entry, looked up): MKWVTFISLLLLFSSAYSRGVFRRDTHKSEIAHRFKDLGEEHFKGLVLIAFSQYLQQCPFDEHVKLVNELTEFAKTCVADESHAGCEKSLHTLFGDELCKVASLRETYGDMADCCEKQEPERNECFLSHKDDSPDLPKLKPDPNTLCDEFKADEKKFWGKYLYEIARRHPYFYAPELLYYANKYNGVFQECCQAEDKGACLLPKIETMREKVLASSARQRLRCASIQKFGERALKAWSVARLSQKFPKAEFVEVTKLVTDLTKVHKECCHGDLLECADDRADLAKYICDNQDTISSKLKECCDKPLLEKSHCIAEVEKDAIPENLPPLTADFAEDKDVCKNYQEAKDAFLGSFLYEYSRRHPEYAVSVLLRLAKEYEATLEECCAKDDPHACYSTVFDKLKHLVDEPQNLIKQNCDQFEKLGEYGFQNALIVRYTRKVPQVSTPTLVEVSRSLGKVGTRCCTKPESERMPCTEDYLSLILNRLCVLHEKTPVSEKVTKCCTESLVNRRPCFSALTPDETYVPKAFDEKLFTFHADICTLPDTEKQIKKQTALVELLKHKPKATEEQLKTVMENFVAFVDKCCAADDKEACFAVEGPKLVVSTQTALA
# [1] = small-molecule microarray binders of probe aXIP, primary screen, biochemical, NeuroSMM set, 635/667 nm fluorescence (AID 1119); settings: higher = more signal, called active from +8 up or from −8 down;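 further: probe is the protein aXip251-270 applied at 1 µg/mL to compound-printed slides; binding of probe to printed compounds measured as 667 nm fluorescence plus signal to noise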
# [2] = small-molecule binders of probe aNOTCH3, primary screen, biochemical, small-molecule microarray, 635/667 nm fluorescence (AID 1120); settings: higher = more signal;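 further: probe is a biotin-tagged antibody raised against NOTCH3 rather than NOTCH3 protein; score merges spot fluorescence near 667 nm with spot signal to noise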
# [3] = small-molecule binders of probe aNOTCH2, primary screen, biochemical, small-molecule microarray, 635/667 nm fluorescence (AID 1121); settings: higher = more signal;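 further: score merges feature fluorescence read at 667 nm with its signal to noise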
# [4] = target: Carbonic anhydrase 2 (Homo sapiens) (UniProt P00918); test: CAII small-molecule binders, profiling panel, biochemical, small-molecule microarray, Alexa647-labelled CAII (AID 1122); settings: CAII-A647 binding fluorescence, higher = more signal
# [5] = COS7 lysate on small-molecule microarray, probe aHis, 635 nm (AID 1123); settings: COS7 cell lysate, fluorescence, higher = more signal;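 further: z-score combines 667nm fluorescence intensity with signal-to-noise per printed compound spot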
# [6] = compound binding in COS7 lysate, probe aLAP1, primary screen, cell lysate, small-molecule microarray (AID 1124); settings: probe aLAP1, fluorescence, higher = more signal;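 further: lysate comes from COS7 cells expressing LAP1 and is applied at 0.3 µg/mL; score merges spot fluorescence near 667 nm with signal-to-noise over triplicate slides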
# Sam68 (KHDRBS1) = test: Sam68 small-molecule binders, primary screen, biochemical, small-molecule microarray, 635 nm fluorescence (AID 1125); settings: small-molecule microarray binding, higher = more signal;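 further: score merges 667 nm channel intensity with signal to noise over triplicate slides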
# [7] = system: Chordin-like protein 2 (CHRDL2); test: CHRDL2 small-molecule binders, primary screen, biochemical, small-molecule microarray, 635 nm fluorescence (AID 1126); settings: small-molecule microarray binding, fluorescence 635 nm; higher = more signal;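 further: printed compound slides probed with Chrdl2 protein at 4 µg/mL for 1 h at 4 C; score merges 667 nm emission intensity with signal to noise over three replicate slides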
# [8] = target: Concanavalin-A (Canavalia ensiformis) (UniProt P02866); test: ConA small-molecule binders, primary screen, artefact control for SMM control protein annotation, biochemical, small-molecule microarray, Alexa647 label, 635 nm (AID 1127); settings: ConA-A647 binding fluorescence, higher = more signal;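 further: z combines 667 nm emission intensity with signal-to-noise across three replicate slides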
# Sequence of Concanavalin-A (Canavalia ensiformis) (P02866 whole entry, looked up): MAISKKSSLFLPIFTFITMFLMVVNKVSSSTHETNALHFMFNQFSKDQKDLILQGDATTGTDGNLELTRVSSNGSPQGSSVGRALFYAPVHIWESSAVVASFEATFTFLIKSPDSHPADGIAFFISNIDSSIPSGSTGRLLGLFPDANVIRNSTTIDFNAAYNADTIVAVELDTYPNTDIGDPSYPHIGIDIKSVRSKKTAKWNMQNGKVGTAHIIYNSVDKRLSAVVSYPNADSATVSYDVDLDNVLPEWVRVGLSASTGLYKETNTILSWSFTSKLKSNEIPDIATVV
# [9] = anti-His antibody binders, primary screen, artefact control for SMM control protein annotation, biochemical, small-molecule microarray, 635 nm fluorescence (AID 1128); settings: anti-His Alexa647 antibody binding, higher = more signal;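 further: score merges feature fluorescence with signal-to-noise for each printed compound spot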
# [10] = system: Human papillomavirus type 1a E7 protein (residues 1-88); test: HPV1a E7 small-molecule binders, primary screen, biochemical, small-molecule microarray, residues 1-88, 635 nm (AID 1129); settings: small-molecule microarray binding, fluorescence 635 nm; higher = more signal
# [11] = target: Focal adhesion kinase 1 (Homo sapiens) (UniProt Q05397); test: small-molecule microarray binders of FAK, primary screen, biochemical, 635/667 nm fluorescence, BSA, DTT (AID 1130); settings: PTK2 binding, 635 nm fluorescence, higher = more signal;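 further: composite of spot emission at 667 nm and signal to noise over triplicate slides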
# Sequence of Focal adhesion kinase 1 (Homo sapiens) (Q05397 whole entry, looked up): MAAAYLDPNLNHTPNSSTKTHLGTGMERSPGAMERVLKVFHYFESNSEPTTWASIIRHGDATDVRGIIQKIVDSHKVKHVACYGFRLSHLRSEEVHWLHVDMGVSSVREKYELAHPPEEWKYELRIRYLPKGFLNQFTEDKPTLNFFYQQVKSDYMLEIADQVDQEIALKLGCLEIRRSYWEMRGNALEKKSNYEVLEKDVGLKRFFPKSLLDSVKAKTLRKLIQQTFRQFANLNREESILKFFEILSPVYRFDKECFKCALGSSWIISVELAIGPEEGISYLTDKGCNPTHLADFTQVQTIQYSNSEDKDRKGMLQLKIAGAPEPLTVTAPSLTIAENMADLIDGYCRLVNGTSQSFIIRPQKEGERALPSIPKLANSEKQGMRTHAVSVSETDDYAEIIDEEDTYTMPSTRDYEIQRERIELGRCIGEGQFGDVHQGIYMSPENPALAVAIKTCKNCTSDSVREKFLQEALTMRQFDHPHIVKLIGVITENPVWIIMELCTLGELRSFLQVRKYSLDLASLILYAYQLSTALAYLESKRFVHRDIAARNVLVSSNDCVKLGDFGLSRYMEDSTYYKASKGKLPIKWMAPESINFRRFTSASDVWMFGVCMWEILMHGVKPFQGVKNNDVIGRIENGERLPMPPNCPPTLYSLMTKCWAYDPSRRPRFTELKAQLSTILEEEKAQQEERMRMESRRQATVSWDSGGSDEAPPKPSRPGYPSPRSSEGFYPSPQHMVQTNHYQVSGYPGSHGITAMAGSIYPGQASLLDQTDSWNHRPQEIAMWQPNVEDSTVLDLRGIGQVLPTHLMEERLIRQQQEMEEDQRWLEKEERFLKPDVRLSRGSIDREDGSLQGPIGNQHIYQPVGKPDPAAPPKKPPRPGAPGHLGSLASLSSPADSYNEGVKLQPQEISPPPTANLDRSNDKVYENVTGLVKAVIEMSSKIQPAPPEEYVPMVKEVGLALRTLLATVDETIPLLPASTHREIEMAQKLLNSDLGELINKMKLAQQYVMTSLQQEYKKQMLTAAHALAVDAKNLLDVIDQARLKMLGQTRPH
# [12] = system: Fibrinogen (Alexa647-labelled); test: fibrinogen binders on compound microarrays, profiling panel, artefact control for SMM control-protein annotation, biochemical, small-molecule microarray, 635/667 nm fluorescence (AID 1131); settings: fibrinogen-A647 binding fluorescence, higher = more signal;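 further: z-score merges 667 nm fluorescence with per-spot signal-to-noise over triplicate slides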
# [13] = target: Follistatin (Homo sapiens) (UniProt P19883); test: follistatin binders on small-molecule microarrays, primary screen, biochemical, small-molecule microarray, 635/667 nm fluorescence (AID 1132); settings: FST binding, 635 nm fluorescence, higher = more signal
# Sequence of Follistatin (Homo sapiens) (P19883 whole entry, looked up): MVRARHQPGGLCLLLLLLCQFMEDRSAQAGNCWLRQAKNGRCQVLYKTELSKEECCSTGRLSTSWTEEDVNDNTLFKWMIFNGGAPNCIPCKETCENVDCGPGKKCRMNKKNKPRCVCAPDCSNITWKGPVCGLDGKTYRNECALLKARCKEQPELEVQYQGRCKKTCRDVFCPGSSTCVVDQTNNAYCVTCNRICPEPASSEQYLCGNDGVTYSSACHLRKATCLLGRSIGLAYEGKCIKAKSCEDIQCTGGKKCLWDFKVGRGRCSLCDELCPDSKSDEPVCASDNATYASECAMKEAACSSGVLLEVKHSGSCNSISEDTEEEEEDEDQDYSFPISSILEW
# [14] = target: Fibroblast growth factor 2 (Homo sapiens) (UniProt P09038); test: FGF2 binders on small-molecule microarrays, primary screen, biochemical, small-molecule microarray, 635/667 nm fluorescence (AID 1133); settings: small-molecule microarray binding, FGF2, fluorescence 635/667; higher = more signal
# Sequence of Fibroblast growth factor 2 (Homo sapiens) (P09038 whole entry, looked up): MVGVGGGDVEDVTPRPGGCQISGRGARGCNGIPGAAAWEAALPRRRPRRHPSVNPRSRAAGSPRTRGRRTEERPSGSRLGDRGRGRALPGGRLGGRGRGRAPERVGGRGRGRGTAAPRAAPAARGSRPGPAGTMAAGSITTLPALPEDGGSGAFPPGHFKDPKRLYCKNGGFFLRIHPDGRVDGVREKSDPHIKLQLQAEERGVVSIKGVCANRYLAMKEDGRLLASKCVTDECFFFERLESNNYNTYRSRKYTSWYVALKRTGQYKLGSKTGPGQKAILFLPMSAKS
# [15] = mitochondrial membrane potential change in A549 cells, profiling panel, cell-based, JC-1 fluorescence, basal, 24 h, 100 nL (AID 1138); settings: higher = more signal;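 further: A549 lung adenocarcinoma cells under basal conditions with no added stimulus; test concentration not given here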
# Lefty1 = Lefty1 binders on small-molecule microarrays, primary screen, biochemical, small-molecule microarray, 635/667 nm fluorescence (AID 1139); settings: small-molecule microarray binding, fluorescence 635/667; higher = more signal
# [16] = system: wheat germ agglutinin (Triticum aestivum), Alexa647-labelled; test: wheat germ agglutinin binders on compound microarrays, profiling panel, artefact control for SMM control-protein annotation, biochemical, small-molecule microarray, 635/667 nm fluorescence (AID 1140); settings: WGA-A647 binding, 635 nm fluorescence, higher = more signal;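 further: score merges 667 nm feature emission with signal to noise over triplicate slides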
# [17] = target: Luciferin 4-monooxygenase (Photinus pyralis) (UniProt P08659); test: firefly luciferase enzyme inhibitors, primary screen, biochemical, luminescence, purified enzyme, 2006 set (AID 1141); settings: SteadyGlo luminescence, 30 min, higher = more signal, called active from +8 up or from −8 down;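 further: cell-free assay with purified firefly luciferase at 100 ng per well in PBS; test concentration not given here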
# Sequence of Luciferin 4-monooxygenase (Photinus pyralis) (P08659 whole entry, looked up): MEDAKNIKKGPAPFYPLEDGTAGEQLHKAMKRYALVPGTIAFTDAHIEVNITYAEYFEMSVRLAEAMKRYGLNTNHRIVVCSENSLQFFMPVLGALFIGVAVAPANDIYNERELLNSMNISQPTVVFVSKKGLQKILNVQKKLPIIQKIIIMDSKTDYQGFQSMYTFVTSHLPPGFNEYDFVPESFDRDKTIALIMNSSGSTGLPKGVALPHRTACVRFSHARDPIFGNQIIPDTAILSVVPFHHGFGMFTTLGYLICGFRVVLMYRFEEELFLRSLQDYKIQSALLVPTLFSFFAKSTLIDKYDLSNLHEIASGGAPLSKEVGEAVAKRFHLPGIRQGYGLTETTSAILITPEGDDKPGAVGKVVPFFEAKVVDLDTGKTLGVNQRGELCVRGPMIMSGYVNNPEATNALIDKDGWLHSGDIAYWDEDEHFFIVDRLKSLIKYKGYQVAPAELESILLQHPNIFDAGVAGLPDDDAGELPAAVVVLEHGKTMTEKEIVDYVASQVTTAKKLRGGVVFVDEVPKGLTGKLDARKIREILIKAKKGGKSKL
Compound,composite z-score (Albumin (Bos taurus)),composite Z-score [1],composite z-score [2],composite z-score [3],composite z-score [4],composite z-score [5],composite z-score [6],composite z-score (Sam68 (KHDRBS1)),composite z-score [7],composite z-score [8],composite z-score [9],composite z-score [10],composite z-score [11],composite z-score [12],composite z-score [13],composite z-score [14],z-score [15],composite z-score (Lefty1),composite z-score [16],z-score [17]
C=C[C@H](COC(C)=O)NS(=O)(=O)c1ccc(Br)cc1,0.0793,0.131 (inactive),-0.217,-0.106,-0.111,-0.0413,-0.0354,-0.603,1.14,0.43,0.207,-0.575,-0.0533,0.382,1.27,-0.0651,0.695,0.17,0.146,-0.503 (inactive)
CN(C)CCCN1C(=O)[C@@]2(c3ccc([N+](=O)[O-])cc3)CC(=O)N(CC34CC5CC(CC(C5)C3)C4)[C@@H]2c2ccc(CO)cc21,-0.348,-0.184 (inactive),-0.208,-0.0391,0.76,1.08,0.538,0.503,-0.304,0.412,1.98,-0.0813,-0.117,0.926,0.203,-0.112,1.72,0.13,0.354,-0.701 (inactive)
COCCCNC(=O)[C@@]1(Sc2ccc(C)cc2)CC(=O)N(C2Cc3ccccc3C2)[C@@H]1c1ccc(CO)cc1I,-1.09,-0.298 (inactive),-0.146,-0.102,0.871,-0.152,0.297,-0.52,-0.555,-1.61,-0.961,-1.01,-1.01,-1.07,-1.01,-1.19,0.314,-1.68,-0.0708,0.553 (inactive)
CCCc1cccc(=O)o1,0.387,-0.75 (inactive),-0.0665,-0.127,0.43,0.897,0.359,0.699,0.221,0.828,0.439,0.799,0.106,0.915,0.793,0.223,0.352,0.614,0.782,2.08 (inactive)
CC(C)OC(=O)CC(=O)CC(O)c1cccc(C#N)c1 (stereo not given),0.586,0.586 (inactive),0.178,-0.022,0.522,1.03,0.0279,1.35,-0.591,1.13,0.797,0.828,0.763,0.974,0.102,-0.51,0.67,-0.0714,0.841,1.2 (inactive)
COCCCNC(=O)[C@@]1(Sc2ccc(C)cc2)CC(=O)N(Cc2cc(C(F)(F)F)cc(C(F)(F)F)c2)[C@@H]1c1ccc(CO)cc1,0.734,1.14 (inactive),0.0562,-0.0136,0.703,2.41,1.1,1.21,0.749,0.715,1.79,0.566,0.813,0.248,1.06,0.686,0.727,1.25,-0.271,-0.363 (inactive)
CO[C@H]1O[C@H](CO)[C@@H](OC(=O)Nc2ccc(C(F)(F)F)cc2)[C@H](OC(=O)Nc2ccc3c(c2)OCO3)[C@H]1OC(=O)Nc1ccc2c(c1)OCO2,0.72,1.42 (inactive),0.169,0.0062,0.767,2.67,0.59,1.3,-0.146,1.14,2.97,1.17,1.33,0.806,0.977,0.395,-1.16,0.871,1.07,-7.72 (inactive)
COCCOC(=O)N1C(=O)[C@@]2(c3cc(C#Cc4ccc(OC)cc4)ccc31)[C@H](C(=O)NC[C@H](O)c1ccccc1)[C@H]1C(=O)O[C@H](c3ccccc3)[C@H](c3ccccc3)N1[C@@H]2c1ccc(O)cc1,0.148,0.552 (inactive),0.236,-0.154,0.441,1.7,1.48,1.29,0.806,1.16,0.933,1.16,0.33,0.912,1.16,1.01,-1.47,1.19,0.666,0.273 (inactive)
CC(C)N1CC=CC23O[C@@H]4C=CCCOC(=O)C4[C@H]2C(=O)N(CCO)[C@@H]3C1=O (stereo not given in full),0.0894,-0.455 (inactive),-0.305,-0.125,0.763,-0.548,0.199,-0.354,-0.414,0.172,-0.517,-1,-0.482,-0.288,-0.194,-0.205,-0.467,0.0404,0.459,0.697 (inactive)
[N-]=[N+]=NCc1ccccc1C[C@@]1(C(=O)N2CCCCC2)N=C(c2ccc(OCCCO)cc2)O[C@@H]1c1ccccc1N=[N+]=[N-],0.79,0.131 (inactive),0.0522,-0.13,0.378,2.1,-0.0562,1.09,-0.186,1.08,1.4,1.14,0.759,0.769,0.249,0.157,1.25,-0.162,0.885,-6.07 (inactive)
CO[C@H]1O[C@H](CO)[C@@H](OC(=O)c2ccc(Br)cc2)[C@@H]2OC(=O)[C@@H](Cc3ccc4ccccc4c3)C/C=C/C[C@H](Cc3ccc4ccccc4c3)C(=O)O[C@@H]12,0.934,0.589 (inactive),0.109,0.0043,0.63,1.93,0.547,1.24,-0.517,0.275,1.4,1.2,0.337,-0.216,0.395,-0.311,1.59,-0.345,0.691,-1.28 (inactive)

# Reference: PubChem BioAssay
